This assay deals with Toxoplasma gondii RH 2F1 tachyzoites (intracellular in HFF). Kind of assay: parasite survival relative to DMSO control; higher = less antiparasitic activity, active = 20 or less. Particulars: 1 µM; 72 h. In outline:
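Intracellular Toxoplasma gondii RH-2F1 tachyzoites, which express β-galactosidase, were grown in HFF cells (5 × 10^3 cells/well, 96-well plates) infected with 5 × 10^3 parasites in D2 medium for 3 h, then treated with compound at 1 μM for 72 h at 37°C in 5% CO2. Cells were lysed for 15 min, then CPRG was added and absorbance read at 570 nm after 30 min. Survival is the signal as a percentage of DMSO-treated infected controls, from 2 or more biological replicates.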
As to `O=C(c1ccc(F)cc1)N1CCN2C(=O)c3ccccc3C12c1ccccc1` (stereo not given), the parasite survival is 64.9% (inactive). For `CC(C)Oc1ccc(-n2cnc3cc(/C=C\c4ccc(C(C)(C)O)cc4)ccc32)cc1`, the parasite survival is 31.7% (inactive). With `CCCc1ccc(-c2cc3cn([C@H]4C[C@H](O)[C@@H](CO)O4)c(=O)nc3o2)cc1` the figure was 61.6% (inactive). Regarding `CC1(C)[C@H](C(=O)O)N2C(=O)C[C@H]2S1(=O)=O`, the parasite survival is 35.7% (inactive).

Take `COc1ccc2cc3[n+](cc2c1OCCN(CCn1cncn1)Cc1ccc(F)cc1F)CCc1cc2c(cc1-3)OCO2`: the parasite survival is 47.3% (inactive). The figure for `COc1cc(Cc2cnc(N)nc2N)c2c(c1OC)OC(C1CC1)C=C2` (stereo not given) is 10.4% (active). Turning to `O=c1[nH]cnc2c1ncn2[C@H]1CC[C@@H](CO)O1`, the parasite survival was 79.3% (inactive).

On to `Cc1cc(O)c2c(c1)C(=O)c1c(I)c(O)c(I)c(O)c1C2=O`, for which the parasite survival is 47% (inactive). With `COc1ccc(C(C)(C)C)cc1NC(=O)C(=O)c1ccc(OCCN2CCOCC2)c2ccccc12` the figure was 45.8% (inactive); with `COC(=O)Nc1nc2ccccc2[nH]1`, 53% (inactive). The figure for `Cc1nc(Nc2ccc(F)cc2)nc(N2CCc3ccccc3C2C)c1C` (stereo not given) is 20.5% (inactive). The figure for `COc1ccc(C2CNC(=O)C2)cc1OC1CCCC1` (stereo not given) is 69.8% (inactive). On to `N#CCN1C(=O)COc2cc(F)c(N3C(=O)c4ccccc4C3=O)cc21`, for which the parasite survival is 67.4% (inactive). Consider `CC(C)/N=c1\cc2n(-c3ccc(Cl)cc3)c3ccccc3nc-2cc1Nc1ccc(Cl)cc1`, for which the parasite survival was 4.63% (active). With `c1ccc(-c2nnc3c4ccccc4c(N4CCNCC4)nn23)cc1` the figure was 11.3% (active).
